For six compounds, growth results are on record in PubChem BioAssay (NCI).

Several values for one entry are separate records, joined by “and”; a condition that tells them apart may be missing. Equal values may be shown once. This is part of a sample that, as a whole, favours compounds with a hit. Of some 83,000 tested, about 20% had one in any assay.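 Note: values are percent growth. 100 is the growth of untreated cells, values between 100 and 0 indicate rising inhibition; between -100 and 0 indicates cell death.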 A number with no mark means an inactive call. Activity calls are given as the source filed them. Rule for the calls: active = growth percent below 10; inactive = the rest.

Test in all cases: NCI-60 one-dose screen, 48 h (100 = growth as untreated, 0 = no growth, -100 = all killed)
What all share (conditions): 10 µM

Assay [1] relates to NCI-H23 lung.
Assay [2] concerns NCI-H226 lung.
The test system of assay [3] is NCI-H322M lung.
In assay [4] the test system is HOP-62 NSCLC.
Assay [5] has as its system NCI-H460 lung.
For assay [6], the system named is HOP-92 NSCLC.
Assay [7] concerns NCI-H522 lung.
The test system of assay [8] is A549/ATCC NSCLC.
Assay [9] concerns 786-0 renal.
For assay [10], the system named is COLO 205 colon.
In assay [11] the test system is DU-145 prostate.
Assay [12] has as its system K-562 leukemia.
Assay [13] has as its system MALME-3M melanoma.
For assay [14], the system named is MDA-MB-231 breast.
Assay [15] has as its system RXF 393 renal.
The test system of assay [16] is SF-268 CNS.
Assay [17] has as its system SF-295 CNS.
The subject of assay [18] is SF-539 CNS.
For assay [19], the system named is UACC-257 melanoma.
The subject of assay [20] is M14 melanoma.

With `COC12C(COC(N)=O)C3=C(C(=O)C(C)=C(N)C3=O)N1CC1C2N1C` (centres undefined), the growth in assay [1] was 6.66% (active); in [2] it was 64.2%; in assay [3], 30%; in [4], 32.3%; in assay [5] it was -6.38% (active); in assay [6] it was -0.595% (active). In addition, the growth in assay [7] was 17.7%; in assay [8], 47.5%; in [9], 31.1%; in assay [10], 46.2%; in assay [11] it was -3.38% (active); in [12], 50.1%. Moreover, the growth was 31.4% in assay [13]; 93.9% in assay [14]; 46% in assay [15]; 45.8% in assay [16]; 17.3% in assay [17]; 19.8% in assay [18]. The values for the growth in assay [19] and in [20] were 16.6% and 28.4%, respectively.
`O=C(CBr)Nc1ccccc1`: the growth in assay [1] was 93.1%; in assay [2], 98.4%; in assay [3], 97.9%; in assay [4], 109%; in [5], 107%; in assay [6], 101%. Further, the growth in [7] is -84% (active); in assay [8], 98.5%; in [9], 102%; in assay [10], 116%; in assay [11] it was 102%; in assay [12], 39.4%. The growth was 54.7% in [13]; 95.3% in assay [14]; 107% in assay [15]; 90.1% in assay [16]; 103% in assay [17]; 106% in assay [18]. Also, the growth in assay [19] is 99.5%; in assay [20], 84.4%.
As for `C=NCC#N`, the growth is 97.8% and 97.9% in assay [1]; 107% and 99.3% in assay [2]; 107% and 118% in [3]; 93.2% and 93.4% in [4]; 102% and 120% in [5]; 97.6% in assay [6]. The growth in [7] was 68.8% and 103%; in [8] it was 110% and 104%; in [9], 99.4% and 103%; in [10] it was 113% and 111%; in assay [11], 109%; in assay [12], 91.2% and 107%. The growth in [13] was 95.6% and 111%; in assay [14] it was 100% and 112%; in assay [15] it was 111% and 101%; in [16] it was 103% and 102%; in assay [17], 98.3% and 124%; in [18] it was 88.4% and 99.3%. Further, the growth in assay [19] is 114% and 103%; in assay [20] it was 94.2%.
Regarding `C#CC1(O)CCC(C(C)(C)C)CC1` (centres undefined), the growth is 105% in assay [1]; 111% in assay [2]; 110% in assay [3]; 115% in assay [4]; 112% in assay [5]; 87.9% in [6]. The growth in [7] was 122%; in assay [8] it was 94.2%; in [9], 107%; in assay [10] it was 114%; in [11], 114%; in assay [12], 121%. In addition, the growth in assay [13] is 115%; in [14], 119%; in assay [15] it was 115%; in assay [16], 103%; in assay [17] it was 97.7%; in [18], 102%. For the same compound, the growth in assay [19] is 97%; in assay [20], 108%.
`O=[N+]([O-])c1ccc(Br)c([N+](=O)[O-])c1`: the growth in assay [1] was 108%; in assay [2], 101%; in assay [3], 115%; in assay [4] it was 115%; in [5] it was 94.8%; in [6], 109%. Further, the growth in [7] is -28.5% (active); in [8], 104%; in assay [9] it was 108%; in assay [10], 0.504% (active); in [11], 93.4%; in [12], 34.6%. Moreover, the growth was 68.6% in assay [13]; 88.9% in assay [14]; 102% in [15]; 96.8% in assay [16]; 108% in [17]; 98.7% in assay [18]. The growth in assay [19] was 74.3%; in [20], 79.9%.
For the compound `S=C=NCCc1ccccc1`, the growth in assay [1] was 20%; in assay [2], 85.8%; in assay [3], 110%; in [4] it was 85.2%; in assay [5] it was 58.5%; in assay [6], 56.5%. The growth is 44.1% in assay [7]; 61.7% in assay [8]; 71.5% in assay [9]; 63.1% in assay [10]; 44.5% in assay [11]; 20.4% in assay [12]. Also, the growth in [13] was 88.7%; in [14] it was 38.4%; in assay [15], 31.5%; in assay [16], 58.2%; in [17], 115%; in [18], 29.1%. The growth in assay [19] is 88.5%.
